In the library only some 1.6% were active in any assay of this set; here they are far more common.
TNFa cytotox: cytotoxicity in TNFa-stimulated HUVEC, primary screen, cytotoxicity control for VCAM1 expression modulator project, imaging, Hoechst nuclei count. HUVEC TNFalpha-stimulated, Hoechst cell count. cell count reduction, % at 2 µM. 93,000 tested, 0.17% active;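 active means cell count reduction exceeding the screen mean by over 5 SD, scaled to untreated wells per plate, cut at about 78% in these data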;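 further: cells counted after 24 h of TNF alpha exposure following the 1 h pretreatment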
VCAM1 TNFa inh: inhibitors of TNFa-induced VCAM1 expression, primary screen, imaging, HUVEC, TNFa stimulus, immunofluorescence; inhibition, % at 2 µM; 95,000 tested, 0.48% active; HUVEC TNFa-induced VCAM-1 immunofluorescence, high-content imaging;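 active means inhibition above the batch mean plus 3 SD, with images confirmed as a hit by eye, cut at about 37% in these data; inconclusive means inhibition above that limit but hit not confirmed in images; inactive means inhibition not above that limit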;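 further: 0% = TNF-stimulated DMSO wells and 100% = unstimulated control wells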
IL1B cytotox: cytotoxicity in IL-1B stimulated HUVEC, primary screen, cytotoxicity control for IL-1B NFkB translocation project, imaging, Hoechst nuclear count, IL-1B stimulus. HUVEC cell count loss. cell count reduction, % at 2 µM. 94,000 tested, 0.41% active. AID 845, 2007;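 active means cell count reduction more than 3 SD above the screen-wide mean, cut at about 70% in these data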;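 further: normalized per plate to untreated control cells as the no-loss baseline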
NFkB transloc inh: inhibitors of IL-1B driven NFkB p65 nuclear import, primary screen, imaging, HUVEC, IL-1B stimulus, high-content imaging | HUVEC IL-1B NFkB p65 nuclear translocation imaging | inhibition, % at 2 µM | 94,000 tested, 0.43% active | AID 796, 2007;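 active means inhibition above about 30% together with a positive call from visual inspection of the well image, limit read from the data; inconclusive means inhibition above a set limit but visual check negative; inactive means inhibition not above a set limit, visual check negative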;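 further: nuclear over cytoplasmic p65 intensity ratio measured by imaging; 0% = IL-1B stimulated DMSO wells and 100% = unstimulated DMSO wells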
cytoskel mod: modifiers of F-actin cytoskeleton organization, primary screen, imaging, HUVEC, phalloidin staining, high-content imaging; HUVEC TNFa F-actin phalloidin imaging; inhibition, % at 2 µM; 91,000 tested, 0.18% active; AID 836, 2007;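 active means inhibition above the batch mean plus 3 SD and confirmed as a hit by visual image inspection, cut at about 30% in these data, passing the limit was not always enough; inconclusive means above the inhibition threshold but rejected on visual inspection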
NFkB transloc pot: enhancers of NFkB p65 translocation in HUVEC – imaging, IL-1B stimulus, high-content imaging, primary screen. HUVEC IL-1B NFkB p65 nuclear translocation imaging. activation, % at 2 µM. 94,000 tested, 0.3% active. AID 819, 2007;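 active means activation above 40%, about the mean plus 3 SD, also judged a hit on visual image review; inconclusive means activation above 40% but not a hit on visual review; inactive means activation not above 40% and no visual hit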;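 further: percent activation is computed from the nuclear over cytoplasmic p65 intensity ratio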
* hit, by the source's call; ? = inconclusive; · = no result shown.

SMILES	TNFa cytotox	VCAM1 TNFa inh	IL1B cytotox	NFkB transloc inh	cytoskel mod	NFkB transloc pot
CCCN1CCN(CCCNC(=O)c2cc3c(=O)n(C)c4ccccc4c3n2C)CC1	-10	23	-6	90*	5	-89
COc1ccccc1NC(=O)CSc1nnnn1-c1ccc(C)cc1	-12	-5	-19	-41	-2	41*
C=CCN1C(=O)C(CC(=O)Nc2ccccc2)SC1=Nc1ccc(S(N)(=O)=O)cc1 (stereo not drawn)	-9	1	1	-4	3	4
CCC(C)NS(=O)(=O)c1ccc(OCC(=O)NCc2ccco2)cc1 (stereo not drawn)	-1	1	14	0	-8	0
CCOC(=O)c1c(-c2ccc(Cl)cc2)c(C#N)c(=O)n(N)c1N	1	-6	-19	-9	-3	9
COCc1cc(C)n(CC(=O)Nc2ccccc2OC)c(=O)c1C#N	-10	0	4	-8	55	8
Cc1ccc(-c2nn3c(C)nnc3s2)cc1NC(=O)CSc1ccc(Cl)cc1	3	19	-14	-63	-15	63*
Cc1ccc(Cl)cc1NC1=C/C(=N\S(=O)(=O)c2cccs2)c2ccccc2C1=O	28	91*	3	-41	9	41*
CCc1cccc(CC)c1N(COC)C(=O)Cn1ccccc1=N	-47	17	-33	-6	79*	5
O=C(CC1C(=O)NCCN1C(=O)c1ccc(F)cc1)OCc1ccccc1 (stereo not drawn)	-5	8	92*	-13	-16	13
COc1ccccc1NC(=S)N1CCC(c2nc3cc(C)c(C)cc3[nH]2)CC1	-8	8	-15	56*	1	-56
CCOc1cccc(SCc2noc(C(=O)NCC3CCCO3)c2C(=O)O)c1 (stereo not drawn)	8	-1	26	2	-24	-2
Cc1ccc(C)c2c1[nH]c1ccc([N+](=O)[O-])cc12	-4	10	-9	-25	-3	25
CCc1ccc(NC(=O)CSc2nc3cc(C(=O)OC)ccc3c(=O)n2CC2CCCO2)cc1 (stereo not drawn)	2	-11	10	4	5	-4
O=C(O)c1ccoc1CN1CCCCC1	0	8	13	-3	-4	3
CC1=CC(C)(C)N(S(=O)(=O)c2ccc(C)cc2)c2cc(C)ccc21	58	38*	28	0	4	0
CCCCC(=O)Nc1c(C)cc(C)cc1Cl	-19	8	-75	-11	10	11
CCOC(=O)N1CCC(NC(=O)c2ccc(CS(=O)(=O)c3ccc(OC)cc3)o2)CC1	-32	85*	-28	6	27	-6
Cc1nn(C)c(C)c1CN(C)C(=O)CCCC(=O)O	17	-11	12	5	-2	-5
Cc1c(NS(=O)(=O)c2cccc(C(=O)NCc3ccncc3)c2)c(=O)n(-c2ccccc2)n1C	-3	15	8	-42	-6	42*
COc1ccc(C(C)(C)C)cc1S(=O)(=O)N1CCN(C)CC1	-22	93*	4	-8	21	8
CCn1nnnc1SCC(=O)N1CCCc2ccccc21	-3	-29	-10	-9	1	9
Cc1ccc(C)c(NS(=O)(=O)c2cc(C(=O)Nc3ccccc3-c3ccccc3)ccc2Cl)c1	16	-14	-6	2	-10	-2
Cc1c(NC(=O)c2cccc(F)c2)c(=O)n(-c2ccccc2)n1C	7	7	77*	-2	6	2
Nc1nc2ccc(S(=O)(=O)c3ccc4nc(N)sc4c3)cc2s1	-23	-2	-21	-4	7	4
COc1ccc(C(=O)c2ccc(OC)c(N)c2)cc1N	13	20	-13	-70	0	70*
COc1ccccc1N1C(=O)c2ccccc2NC1c1ccncc1 (stereo not drawn)	-35	-12	-34	-4	12	4
Cc1ccc(NCN2C(=O)C3CC=CCC3C2=O)cc1 (stereo not drawn)	·	-32	-38	-12	9	12
COC(=O)c1sccc1NC(=O)c1ccc(Br)s1	0	53*	-19	-11	-5	11

Screening results (PubChem)
